MOR-DOR inv ag: inverse agonists of MOR-DOR heterodimerization, primary screen, cell-based, luminescence; inhibition, % at 9.3 µM; AID 504357, 2011; hit rate 0.21% among 340,000; cell-based MOR-DOR heterodimer luminescence, inverse agonism; Mu-type opioid receptor (Homo sapiens) + Delta-type opioid receptor (Homo sapiens), …; in the data active = inhibition above about 22%, passing the limit was not always enough;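 also: 0% = cells with DMSO and 100% = wells without cells with DMSO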
HTR5A inv ag: HTR5A inverse agonists in luminescence cell assay, primary screen, counter-screen for OPRM1-OPRD1 heterodimer inverse agonist project, full-deck HTS | 5-hydroxytryptamine receptor 5A (Homo sapiens), P47898 | HTR5A cell line, inverse agonism | inhibition, % at 9.3 µM | hit rate 0.083% among 340,000 | AID 504634, 2011; in the data active = inhibition mostly above about 23%, no sharp cut-off; inactive = mostly below about 18%;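 also: 0% = cells with DMSO and 100% = no-cell wells with DMSO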
OPRM1-OPRD1 ag: agonists of OPRM1-OPRD1 heterodimerization, primary screen, cell-based, luminescence; hit rate 0.3% among 340,000; activation, % at 9.3 µM; Mu-type opioid receptor (Homo sapiens) + Delta-type opioid receptor (Homo sapiens), …; cells; in the data active = activation above about 18%;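 also: 0% = vehicle-treated cells and 100% = reference agonist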
HTR5A ag: HTR5A agonists in luminescence cell assay, primary screen, counter-screen for OPRM1-OPRD1 heterodimer agonist project, full-deck HTS. 5-hydroxytryptamine receptor 5A (Homo sapiens), P47898. cell-based. activation, % at 9.3 µM. hit rate 0.61% among 340,000; in the data active = activation mostly above about 9.5%, no sharp cut-off; inactive = mostly below about 7.6%;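 also: 0% = cells with vehicle only and 100% = reference agonist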
m5-HT2A agonist: mouse Htr2a agonists via beta-arrestin recruitment, primary screen, cell-based, luminescence. CHO-K1 mHTR2A beta-arrestin complementation; percent of 30 µM serotonin response. activation, % at 7.6 µM. hit rate 0.66% among 360,000. AID 624169, 2012;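 active = activation above a run cutoff, the mean activation of all tested compounds plus 3 SD, cut at about 14% in these data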;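 also: 0% = plate median of compound wells and 100% = 30 µM serotonin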
Target sequence (P35363 whole entry, looked up): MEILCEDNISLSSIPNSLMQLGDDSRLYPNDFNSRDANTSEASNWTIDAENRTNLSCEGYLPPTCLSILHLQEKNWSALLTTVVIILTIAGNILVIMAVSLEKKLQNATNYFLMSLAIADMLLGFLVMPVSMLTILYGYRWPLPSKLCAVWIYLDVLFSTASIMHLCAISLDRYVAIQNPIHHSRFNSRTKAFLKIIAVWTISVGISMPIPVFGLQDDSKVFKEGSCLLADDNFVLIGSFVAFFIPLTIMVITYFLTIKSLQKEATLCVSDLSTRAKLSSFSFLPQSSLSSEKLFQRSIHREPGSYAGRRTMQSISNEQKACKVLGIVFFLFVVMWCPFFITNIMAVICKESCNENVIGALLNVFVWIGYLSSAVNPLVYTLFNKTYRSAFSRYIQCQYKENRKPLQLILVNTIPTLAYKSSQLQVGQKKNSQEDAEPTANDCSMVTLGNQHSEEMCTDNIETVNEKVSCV
* marks the source's active call; other numbers are inactive results; i = inactive; / = not tested or not shown. Hits are enriched below; roughly 1.6% of the tested compounds scored in any of these assays.

SMILES	MOR-DOR inv ag	HTR5A inv ag	OPRM1-OPRD1 ag	HTR5A ag	m5-HT2A agonist
O=C(CCc1ccccc1)NC(NC(=S)Nc1ccc(Cl)cc1)C(Cl)(Cl)Cl (stereo not drawn)	-94	-11	17	12*	0
CC1CCN(c2nnc(-c3cccs3)c3ccccc23)CC1	-28	0	4	0	-2
COc1cccc(C(C(=O)NCc2ccccc2)N2CCN(c3cccc(C)c3C)CC2)c1OC (stereo not drawn)	/	/	/	/	5
Cn1cccc1/C=C(/C#N)C(N)=S	37*	2	-7	-4	-3
COCCC(=O)Nc1ccc2c(c1)CN(C(=O)c1ccc(CSC)o1)CC2	10	-41	-2	11*	-2
CC1=C(C(=O)N(C(C)C)C(C)C)CC(CC(=O)NCc2cccs2)C(=O)N1CCCN1CCCC1=O (stereo not drawn)	/	/	/	/	1
O=C(NCc1nnc(SCC(=O)N2CCN(c3ccccc3)CC2)o1)c1ccccc1	10	3	-2	4	4
CCOc1ccc(NC(=O)C2CCCN(S(=O)(=O)c3ccc4c(c3)C(C)(C)C(=O)N4C)C2)cc1 (stereo not drawn)	/	/	/	/	-4
CC(C)(C)c1cc(=O)[nH]c(SCc2ccccc2Cl)n1	-45	-32	8	12*	3
Cc1cc(S(=O)(=O)Nc2ccc(C(=O)N3CCN(c4ccccc4O)CC3)cc2)ccc1F	-3	-15	0	14*	-1
NC(=O)c1ccc(NC(=O)COc2ccc(-n3cnnn3)cc2)cc1	9	-36	-2	14	2
O=C(c1ccco1)N1CCN(C(=S)Nc2ccccc2Cl)CC1	12	5	-2	2	15*
COc1ccc(/C=N/NC(=O)C(C)Sc2ccccn2)cc1[N+](=O)[O-] (stereo not drawn)	16	22	-3	11*	-3
O=C(Nc1ccc2c(c1)CCC2)c1cnc(Cl)c(Cl)c1	-47	-29	9	11*	-4
COc1ccc(-c2cc(C(=O)N3CCCCC3)no2)cc1OC	18	8	-3	0	1
CC(=O)c1ccc2c(c1)N(Cc1ccccc1)C(=O)C(C)S2 (stereo not drawn)	/	/	/	/	-13
COc1ccc(NC(=O)Cn2nnc(C(=O)NCc3cccc(OC)c3)c2N)cc1	14	11	-3	-3	2
Cc1cc(-n2c(SCC(=O)NCCC3=CCCCC3)nc3n[nH]c(C)c3c2=N)ccc1Cl	-151	-47	29*	31*	2
COCCNC(=O)C1(C)CCCN(Cc2cc(-c3ccccc3)nn2C)C1 (stereo not drawn)	/	/	/	/	-2
NC(=S)N/N=C/c1ccc(-c2cc(Cl)c(Cl)cc2Cl)o1	-27	-30	5	12*	7
CSc1ccccc1OCc1cc(C(=O)N2CCCC(C)C2)no1 (stereo not drawn)	3	15	-1	-2	4
O/N=C1\CCCc2ccccc21	13	2	-2	-1	2
CC1(C(=O)Nc2ccc3ccccc3c2)CCC(=O)N1C1CC1 (stereo not drawn)	/	/	/	/	5
Cc1ccc(CN2C(=O)C(C)Nc3ncnc(N4CCN(c5ccccn5)CC4)c32)cc1 (stereo not drawn)	55*	56*	-12	-17	-26
CCOC(=O)c1c(NC(=O)COC(=O)c2ccc(Cl)nc2)sc(C(=O)N(C)C)c1C	10	-8	-2	3	5
SMILES	MOR-DOR inv ag	HTR5A inv ag	OPRM1-OPRD1 ag	HTR5A ag	m5-HT2A agonist
COc1ccc(CN2C(=O)C(C)Nc3ncnc(N4CCN(c5ccccn5)CC4)c32)cc1 (stereo not drawn)	70*	63*	-12	-22	-20
COC(=O)[C@@]12C[C@@H](CC(=O)NCc3cccc4ccccc34)C(=O)N(Cc3ccccc3)C1=CCC(C)(C)C2	/	/	/	/	-5
CCOC(=O)/C(=C/c1ccc(OC(F)F)cc1)C1=Nn2c(nnc2-c2ccc(Cl)cc2)SC1	-27	-34	5	8.4*	0
Cc1nn(-c2ccccn2)c2c1C(c1ccccc1Cl)C1=C(N2)c2ccccc2C1=O (stereo not drawn)	26*	-13	-4	3	1
N#CCC(=N)N1CCN(c2ccccc2)CC1	14	5	-3	-2	1
C#CCNC(=O)c1csc([C@@H]2O[C@H](CO)[C@@H](O)[C@H]2O)n1	/	/	/	/	0
COC(=O)c1sc2nc3c(cc2c1N)C(=O)CC(C)(C)C3	-4	4	1	-2	7
CC1=C(C(=O)N(C(C)C)C(C)C)CC(CC(=O)NC(c2ccccc2)c2ccccc2)C(=O)N1Cc1ccc(C(C)(C)C)cc1 (stereo not drawn)	/	/	/	/	-5
C=C(C)c1cccc(C(C)(C)NC(=O)NCc2ccncc2)c1	17	-11	-3	-5	8
C[C@@]12CCC=C[C@H]1[C@H](c1ccc(C(F)(F)F)cc1)N(Cc1ccccc1)C2=O	-7	-2	1	13*	3
O=C(CCN1C(=O)/C(=C/c2ccccc2)SC1=S)NCCc1ccc(O)cc1	-61	-55	11	14*	5
COc1ccc2c(CN3CCN(c4ccccc4F)CC3)cc(=O)oc2c1	/	/	/	/	0
CC(=O)c1cccc(NC(=O)NCc2cccs2)c1	-1	-35	0	11*	8
COc1ccc(NC(=O)C(c2ccccc2)n2c(=O)c(-c3ccco3)nc3ccccc32)cc1 (stereo not drawn)	/	/	/	/	-5
COc1cccc(CN(C(=O)c2ccco2)C2CCS(=O)(=O)C2)c1 (stereo not drawn)	8	-36	-2	13*	-2
O=C(CSc1ncn[nH]1)Nc1ccc2c(c1)CCC2	2	-42	0	12*	2
CC(=O)n1cc(N(C(=O)CCl)c2ccc(C)cc2)c2ccccc21	-339	4	66*	55*	-2
CCNC(=O)C1(C)CCN(C(=O)c2ccc(OC)cc2OC)C1 (stereo not drawn)	/	/	/	/	5
O=c1n(-c2ccccc2)c(=O)n2n1CCC2	13	10	-2	10*	-3
Cc1nc2c(c(=O)c3ccccc3n2C)c(=O)n1C1CCCCCC1	18	0	-4	7	2
C=CCN(CC=C)Cc1cc(=O)oc2cc(C)c(C)cc12	/	/	/	/	0
CC1(C)CC(=O)c2cc3c(N)c(C(=O)NCc4ccccc4)sc3nc2C1	-3	-39	1	11*	0
O=[N+]([O-])c1ccc(S(=O)(=O)NN=Cc2ccc(Cl)c(Cl)c2)cc1	8	-50	-2	13*	-5
O=C1CCN(C(=O)Nc2cccc(Cl)c2)N1	2	18	0	11*	-2
CCCOc1ccc(C(=O)NCC(c2cccs2)N(C)C)cc1OC (stereo not drawn)	-44	14	8	-2	-3

Screening data (PubChem)
